Source: PubChem (National Center for Advancing Translational Sciences (NCATS))
RE007 growth inh – less growth of the S. pombe RE007 Vpr strain; S. pombe RE007 Vpr strain, BacTiter-Glo ATP luminescence, 24 h; Potency, µM (top dose mostly 92.2 µM), for the others: at the highest dose activity change, negative = less growth, actives largely listed as inhibitors; hit rate 0.21% among 360,000; AID 651644; active = well fitted falling curve with a large enough effect; inconclusive = small, poorly fitted or top-dose-only effect; inactive = no such curve, though single readings can be large or run the other way; also: potency is read from the fitted curve at half-maximal effect; nearly all actives have a fitted effect of over 50% in size
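Fission yeast RE007 carrying one integrated HIV-1 vpr copy, seeded at OD 0.01 in PMG+AL medium with 23 nL pinned compound. Grown 24 h at 30 degrees; viability read by BacTiter-Glo luminescence after 5 min.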
Tb PYK inh – blocks Trypanosoma brucei pyruvate kinase; hit rate 0.12% among 410,000; TbPYK enzyme, Kinase-Glo Plus ATP luminescence, 45 min; Q57TT1; AID 624173; Potency, µM (top dose mostly 76.8 µM), without a hit: top-dose activity, negative = inhibition, actives largely listed as inhibitors; also: potency is read from the fitted curve at half-maximal effect; nearly all actives have a fitted effect of over 50% in size
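In this concentration-response screen, enzyme-free wells defined baseline while DMSO plates tracked drift. Each reaction combined TbPYK, substrate, compound and 130 uM ADP for 45 min at room temperature. Kinase-Glo Plus luminescence gave the signal.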
FBPA Giardia inh – inhibitors of Giardia lamblia fructose-1,6-bisphosphate aldolase; hit rate 0.71% among 290,000; Potency, µM (titrated, usually from 59.6 µM), without a hit: at the highest dose activity, negative = inhibition, hits mostly inhibitors; AID 2451; A8B2U2; purified Giardia FBPA; also: potency is read from the fitted curve at half-maximal effect; nearly all actives have a fitted effect of over 55% in size
Target sequence (A8B2U2 whole entry, looked up): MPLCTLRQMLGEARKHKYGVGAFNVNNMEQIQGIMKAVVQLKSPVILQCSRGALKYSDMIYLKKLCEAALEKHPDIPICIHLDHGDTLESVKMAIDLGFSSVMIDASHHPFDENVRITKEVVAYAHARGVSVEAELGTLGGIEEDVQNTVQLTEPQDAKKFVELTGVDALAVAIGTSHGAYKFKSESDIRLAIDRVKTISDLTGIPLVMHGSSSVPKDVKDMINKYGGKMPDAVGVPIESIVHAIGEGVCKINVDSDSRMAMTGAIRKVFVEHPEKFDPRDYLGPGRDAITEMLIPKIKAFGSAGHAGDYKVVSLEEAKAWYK
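40 nM FBPA preincubated 10 min at RT with compound (up to 57.5 uM final), then substrate plus GAPDH/TPI/NAD/arsenate coupling and diaphorase/resazurin added. Fluorescence read after 20 min at RT, 525/598 nm.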
FMDV inh – blocks foot and mouth disease virus. FMDV antiviral cell-based qHTS. Potency, µM (highest dose often 57.9 µM), inactives show at the highest dose activity change, negative = inhibition, actives largely listed as inhibitors. hit rate 1.2% among 410,000. AID 1159524; calls by dose curve; tested in HEK293T cells; also: read-out not given here; potency is read from the fitted curve at half-maximal effect; nearly all actives have a fitted effect of over 45% in size
Sm TGR block – blocks Schistosoma mansoni thioredoxin glutathione reductase; Q962Y6; Potency, µM (doses to about 114 µM), without a hit: top-dose activity change, negative = inhibition, usual class: inhibitors; purified TGR, DTNB reduction, TNB absorbance 405 nm; hit rate 3% among 360,000; also: potency is read from the fitted curve at half-maximal effect; nearly all actives have a fitted effect of over 60% in size
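TGR 20 nM + NADPH 100 uM (dispensed conc.), cpd preinc 15 min RT; start with NADPH (500 uM addition) then DTNB (15 mM addition). Kinetic TNB absorbance, 405 nm filter. Four-parameter Hill fit across titration.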
HCMV antiviral – blocks human cytomegalovirus replication; hit rate 4.5% among 410,000; HFF cells, HCMV-luciferase reporter, 72 h; stronger effect = lower value; AID 1259415; activity change, negative = inhibition, % at 57.5 µM; in the data active = activity change below about -60%; inconclusive = no clear call, values can overlap the other calls; inactive = above about -39%
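Compounds were evaluated in HFFs infected with an HCMV luciferase reporter virus (MOI 1 PFU/cell). Luciferase in lysates collected 72 h post infection served as the replication measure.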
Numbers without * were called inactive; ! = not confirmed by another sample. A selection: hits, their analogues and other compounds. The true share with any hit is near 7.7%. Unless noted, calls follow the shape of the dose curve; as a rule, active = well fitted curve in the direction sought with a large enough effect; inconclusive = small, poorly fitted or top-dose-only effect, or another doubt; inactive = no such curve, though single readings can be large; an effect the other way counts as inactive or inconclusive. % is scaled to controls: 0 for no effect and ±100 for the full control effect.

`COc1ccc(NC(=O)COc2cccc3c2OC(C)(C)C3)cc1OC` gave RE007 growth inh 2%, Tb PYK inh 0%, FMDV inh 22µM*, Sm TGR block -5% and HCMV antiviral inconclusive.
O=C(/C=C/c1ccc([N+](=O)[O-])s1)N1CCCC1 was read as RE007 growth inh inconclusive, Tb PYK inh 1%, FBPA Giardia inh -5%, FMDV inh -7%, Sm TGR block 28µM* and HCMV antiviral -31.
`OC(c1ccc2c(c1)CN(Cc1cccc3nccnc13)CCO2)C1CCCCC1` (stereo not given) gave FMDV inh 0%.
`O=S(=O)(c1ccc2ccccc2c1)n1nc(-c2ccco2)nc1NCc1cccc(Cl)c1` gave Tb PYK inh 4%, FMDV inh 26%, Sm TGR block -5% and HCMV antiviral -3.
`O=C(NS(=O)(=O)c1ccc(Cl)cc1)c1ccccc1` gave RE007 growth inh 12%, Tb PYK inh 1%, FBPA Giardia inh 1%, FMDV inh 41%, Sm TGR block -2% and HCMV antiviral 3.
For O=C(Nc1ccccc1)N1CCCC2(CCN(S(=O)(=O)c3ccccc3)CC2)C1 the results were Tb PYK inh -8%, FBPA Giardia inh -7% and FMDV inh 1%.
`Cc1c(C(=O)NC(=S)Nc2ccc(NC(=O)c3cccs3)cc2)oc2ccccc12` gave RE007 growth inh 0%, Tb PYK inh -2%, FBPA Giardia inh -16%, FMDV inh -14%, Sm TGR block 0.63µM* and HCMV antiviral -35.
`O=C(CSc1n[nH]c(-c2ccco2)n1)N1c2ccccc2Sc2ccccc21` gave RE007 growth inh 8%, Tb PYK inh 7%, FBPA Giardia inh -1%, FMDV inh 3%, Sm TGR block 35µM* and HCMV antiviral -22.
COc1cccc(/C=C/C(=O)c2ccc(NS(=O)(=O)c3ccc(C)cc3)cc2)c1 was read as RE007 growth inh -8%, Tb PYK inh -5%, FBPA Giardia inh 1%, FMDV inh -24%, Sm TGR block -4% and HCMV antiviral -70*.
For CC(C)CC(=O)NC(=S)Nc1ccc(N2CCCC2)c(Cl)c1 the results were RE007 growth inh -3%, Tb PYK inh -1%, FBPA Giardia inh 0%, FMDV inh 35%, Sm TGR block 2% and HCMV antiviral -62*.
For O=C(c1ccccc1)c1cc(Cl)ccc1N1C(=O)C=CC1=O the results were RE007 growth inh 25µM*, Tb PYK inh 4.5µM*, FBPA Giardia inh inconclusive, FMDV inh inconclusive, Sm TGR block 0.79µM* and HCMV antiviral inconclusive.
For Cc1ccc(-c2cc(O)cc3sc(=O)oc23)cc1C the results were RE007 growth inh 40µM*, Tb PYK inh -4%, FBPA Giardia inh -2%, FMDV inh -5%, Sm TGR block -25% and HCMV antiviral 3.
`COC(=O)c1cccc(NC2CC(=O)N(c3ccc(OC)c(OC)c3)C2=O)c1` (stereo not given) gave RE007 growth inh -2%, Tb PYK inh -4%, FBPA Giardia inh -5%, FMDV inh 7%, Sm TGR block 35µM* and HCMV antiviral 2.
For Brc1ccc(-c2cn3nc4c(nc3n2)CCCC4)cc1 the results were RE007 growth inh -7%, Tb PYK inh -1%, FBPA Giardia inh -29%, FMDV inh inconclusive, Sm TGR block inconclusive and HCMV antiviral inconclusive.
`COc1ccc(C(=O)CSc2nnc(CNc3nc(-c4ccccc4)cs3)n2C)cc1` gave RE007 growth inh 9%, Tb PYK inh -4%, FBPA Giardia inh -10%, FMDV inh 40µM*, Sm TGR block 8% and HCMV antiviral -10.
For CSc1sc(C(=O)NCC2CC2)cc1S(=O)(=O)C(C)C the results were RE007 growth inh -3%, Tb PYK inh 7%, FBPA Giardia inh 0%, FMDV inh -16%, Sm TGR block 1% and HCMV antiviral -2.
`Fc1cccc(CCN2CCNC[C@@H]2Cc2ccccc2)c1` gave RE007 growth inh 17%, Tb PYK inh -1%, FMDV inh -7% and HCMV antiviral -9.
C[N+](C)(C)CCC(=O)N1C/C(=C/c2ccccc2)C(=O)/C(=C\c2ccccc2)C1 was read as RE007 growth inh 5%, Tb PYK inh -10%, FMDV inh inconclusive and HCMV antiviral -67*.
Screening Cc1cc(C)c(C(=O)CSc2nnc(C)s2)c(C)c1 returned RE007 growth inh 13%, Tb PYK inh -5%, FBPA Giardia inh -16%, FMDV inh 4% and HCMV antiviral -61*.
For CCN(CC)CCn1c(SCC(=O)Nc2ccc(F)cc2)nc2c(sc3ccccc32)c1=O the results were FBPA Giardia inh -6% and Sm TGR block -19%.
Screening O=C(Nc1ccccc1N1CCN(C(=O)c2ccccc2)CC1)c1cc2ccccc2o1 returned RE007 growth inh -5%, Tb PYK inh 1%, FBPA Giardia inh -8%, FMDV inh inconclusive, Sm TGR block 0% and HCMV antiviral 19.
`O=C1c2cccc3c(N4CCCCC4)ccc(c23)C(=O)N1c1cccc(O)c1` gave RE007 growth inh 1%, Tb PYK inh 2%, FBPA Giardia inh 4%, FMDV inh -10% and HCMV antiviral -84*.
Cc1ccc(-c2nsc(SCC(=O)NCC3CCCO3)n2)cc1 (stereo not given) was read as RE007 growth inh 12%, Tb PYK inh -6%, FBPA Giardia inh 5%, FMDV inh -2%, Sm TGR block 20% and HCMV antiviral -36.
For COc1cc(/C=N/Nc2nc3c(c(=O)n(C)c(=O)n3C)n2Cc2ccccc2)ccc1OC(=O)c1ccco1 the results were RE007 growth inh -14%, Tb PYK inh 4%, FBPA Giardia inh inconclusive, FMDV inh 14µM*, Sm TGR block -11% and HCMV antiviral 39.
Screening O=C1COc2ccc(C(=O)COC(=O)c3ncc(Cl)c(Cl)c3Cl)cc2N1 returned RE007 growth inh 6%, Tb PYK inh 4%, FMDV inh -13%, Sm TGR block 50µM* and HCMV antiviral 5.
For CC(C)c1onc(C(=O)N2CCN(c3ccccc3)CC2)c1[N+](=O)[O-] the results were RE007 growth inh 5%, Tb PYK inh 4%, FBPA Giardia inh 1%, FMDV inh inconclusive, Sm TGR block -14% and HCMV antiviral -2.
